Data on 22 sequences can be found in publication PMC9838217, “Structure of SALL4 zinc finger domain reveals link between AT-rich DNA binding and Okihiro syndrome”.

Residue numbers refer to the chain shown, from its start.

Common to all, as to experiment: HT-SELEX; high values mean tight binding
Holding throughout (conditions): protein: recombinant; vector His6-GST; dsDNA, one strand shown

Test [1] concerns the target T1, SALL4 ZFC4 WT (HT-SELEX) (Mus musculus, UniProt Q8BX22 870-940).
T1 sequence: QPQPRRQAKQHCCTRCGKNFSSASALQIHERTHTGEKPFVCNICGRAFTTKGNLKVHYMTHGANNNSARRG
The essentials: (§1)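 Recombinant mouse SALL4 zinc finger cluster 4 (residues 870–940, 1 µg), purified, was mixed with library DNA (1.5 µg in the first cycle, 200 ng thereafter) in 100 µl of buffer containing 10 mM Tris–HCl pH 7.5, 50 mM NaCl, poly(dI-dC) and DTT, and left for 10 min at room temperature. Complexes were captured on Ni2+ beads, washed, amplified by PCR and reselected for up to 6 cycles in triplicate, after which MiSeq sequencing and a 6-mer scan followed. Binding signal is the read fraction of each canonical k-mer, given as fold change relative to the starting random library.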

Test [2] deals with T2, SALL4 ZFC4 R900W (HT-SELEX) (Mus musculus, UniProt Q8BX22 870-940, R900W).
T2 sequence: T1 sequence with R31W
The method in brief: as §1

Test [3] addresses T3, SALL4 ZFC4 G921D (HT-SELEX) (Mus musculus, UniProt Q8BX22 870-940, G921D).
T3 sequence: T1 sequence with G52D
The method in brief:
as §1

On to ACAACT, for which the binding signal stood at 1.25 ± 0.0434 fold-change vs cycle 0 in test [1], 1.37 ± 0.0317 fold-change vs cycle 0 in test [2] and 1.38 ± 0.0748 fold-change vs cycle 0 in test [3].
As to CGTAAC, the binding signal in test [1] was determined as 0.768 ± 0.0406 fold-change vs cycle 0; in test [2], 0.887 ± 0.0447 fold-change vs cycle 0; in test [3], 0.922 ± 0.0472 fold-change vs cycle 0.
Take AAATCT: the binding signal in test [1] was 1.82 ± 0.0976 fold-change vs cycle 0; in test [2], 1.85 ± 0.0812 fold-change vs cycle 0; in test [3], 1.72 ± 0.124 fold-change vs cycle 0.
The corresponding values for AGACAT are 1.29 ± 0.0778 fold-change vs cycle 0, 1.45 ± 0.0615 fold-change vs cycle 0 and 1.37 ± 0.0528 fold-change vs cycle 0.
Regarding CAGGGA, the values for the binding signal in test [1], in test [2] and in test [3] were 0.492 ± 0.0092 fold-change vs cycle 0, 0.57 ± 0.0327 fold-change vs cycle 0 and 0.629 ± 0.0495 fold-change vs cycle 0, respectively.
For GATTCC, in that order: 0.9 ± 0.0488 fold-change vs cycle 0, 0.964 ± 0.0255 fold-change vs cycle 0 and 1.03 ± 0.0179 fold-change vs cycle 0.
As to AGTATG, the binding signal in test [1] was 1.43 ± 0.0699 fold-change vs cycle 0; in test [2], 1.49 ± 0.072 fold-change vs cycle 0; in test [3], 1.38 ± 0.0928 fold-change vs cycle 0.
With CGATGA, the binding signal came out at 0.734 ± 0.0173 fold-change vs cycle 0 in test [1], 0.797 ± 0.0326 fold-change vs cycle 0 in test [2] and 0.875 ± 0.0214 fold-change vs cycle 0 in test [3].
For ACCCCT, in that order: 0.522 ± 0.0409 fold-change vs cycle 0, 0.619 ± 0.0154 fold-change vs cycle 0 and 0.676 ± 0.0257 fold-change vs cycle 0.
On to ATGCAC, for which the values for the binding signal in test [1], in test [2] and in test [3] were 0.606 ± 0.0179 fold-change vs cycle 0, 0.667 ± 0.022 fold-change vs cycle 0 and 0.775 ± 0.052 fold-change vs cycle 0, respectively.
The corresponding values for GATATA are 2.54 ± 0.207 fold-change vs cycle 0, 1.98 ± 0.124 fold-change vs cycle 0 and 1.77 ± 0.173 fold-change vs cycle 0.
The corresponding values for CAACCA are 0.686 ± 0.0177 fold-change vs cycle 0, 0.804 ± 0.0166 fold-change vs cycle 0 and 0.877 ± 0.0338 fold-change vs cycle 0.
For ACATCC, in that order: 0.877 ± 0.0368 fold-change vs cycle 0, 0.969 ± 0.0252 fold-change vs cycle 0 and 0.991 ± 0.0197 fold-change vs cycle 0.
Consider AGGTGA, for which the binding signal in test [1] was 0.887 ± 0.0607 fold-change vs cycle 0; in test [2], 0.987 ± 0.0758 fold-change vs cycle 0; in test [3] it was 1.04 ± 0.0735 fold-change vs cycle 0.
For CTTTTA, in that order: 1.77 ± 0.0546 fold-change vs cycle 0, 1.86 ± 0.125 fold-change vs cycle 0 and 1.63 ± 0.122 fold-change vs cycle 0.
On to AGGACG, for which the binding signal turned out to be 0.361 ± 0.014 fold-change vs cycle 0 in test [1], 0.462 ± 0.00636 fold-change vs cycle 0 in test [2] and 0.558 ± 0.0296 fold-change vs cycle 0 in test [3].
In the case of GCCTGA, the binding signal was found to be 0.303 ± 0.0278 fold-change vs cycle 0 in test [1], 0.386 ± 0.0159 fold-change vs cycle 0 in test [2] and 0.497 ± 0.0446 fold-change vs cycle 0 in test [3].
For GTCATA, in that order: 1.45 ± 0.0661 fold-change vs cycle 0, 1.36 ± 0.05 fold-change vs cycle 0 and 1.34 ± 0.0974 fold-change vs cycle 0.
In the case of ATTGAC, the binding signal stood at 1.17 ± 0.0362 fold-change vs cycle 0 in test [1], 1.31 ± 0.032 fold-change vs cycle 0 in test [2] and 1.3 ± 0.0284 fold-change vs cycle 0 in test [3].
ATGAAA: the binding signal amounted to 2.91 ± 0.152 fold-change vs cycle 0 in test [1], 1.98 ± 0.0876 fold-change vs cycle 0 in test [2] and 1.79 ± 0.147 fold-change vs cycle 0 in test [3].
The corresponding values for ACACAT are 1.25 ± 0.0206 fold-change vs cycle 0, 1.33 ± 0.0439 fold-change vs cycle 0 and 1.32 ± 0.0216 fold-change vs cycle 0.
The corresponding values for AAATGT are 1.68 ± 0.0685 fold-change vs cycle 0, 1.7 ± 0.0668 fold-change vs cycle 0 and 1.58 ± 0.133 fold-change vs cycle 0.
